Assay outcomes from PubChem.
The list is not random: actives were taken first. Their share in the collection is about 3.3%.
PI5P4Ka inh: inhibitors of human PI5P4K alpha | 1.2% of 330,000 active | PI5P4Kalpha enzyme, ADP-Glo luminescence, 60 min; stronger effect = lower value | P48426 | max response, % | AID 652105; active means max response of -50% or lower; inconclusive means between -30% and -50%; inactive means -30% or higher; further: value at the top dose of about 77 µM; on the % scale 0 is the no-effect control and ±100 the full control effect
Target sequence (P48426 whole entry, looked up): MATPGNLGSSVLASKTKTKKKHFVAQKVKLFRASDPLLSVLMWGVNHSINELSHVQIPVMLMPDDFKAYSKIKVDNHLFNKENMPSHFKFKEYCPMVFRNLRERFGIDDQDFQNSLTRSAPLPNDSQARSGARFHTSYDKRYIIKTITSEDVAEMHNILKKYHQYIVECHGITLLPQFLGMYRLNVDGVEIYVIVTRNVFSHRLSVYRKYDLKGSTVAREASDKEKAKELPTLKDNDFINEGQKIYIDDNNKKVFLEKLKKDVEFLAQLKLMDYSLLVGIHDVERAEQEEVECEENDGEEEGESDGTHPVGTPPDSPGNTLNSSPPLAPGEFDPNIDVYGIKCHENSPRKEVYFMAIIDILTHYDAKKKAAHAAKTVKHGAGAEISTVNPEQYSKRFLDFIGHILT
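Human PI5P4Kalpha with substrate in 0.038 M HEPES pH 7.4, 0.28 mM EGTA, 0.1% CHAPS, 5% DMSO; reaction started with 5 microM ATP (final), 60 min at room temperature. ADP formed read by ADP-Glo luminescence.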
D3 ag: agonists of human D3 dopamine receptor. P35462. D3R DiscoveRx beta-arrestin cells, luminescence, 90 min. max activation, %. 0.58% of 410,000 active. AID 652048; in the data active means max activation above about 30%; further: 0% is about no effect
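Agonist-mode cell screen: cells plated at 1500/well and incubated overnight at 37 °C, then exposed to library compounds for 90 min at 37 °C. Detection reagent was added for 30–60 min at room temperature, and luminescence was read.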
LDHA inh: blocks human lactate dehydrogenase A; P00338; purified LDHA, NADH/diaphorase-resazurin fluorescence; stronger effect = lower value; activity change, % (values are at about 110 or 230 µM); 0.15% of 480,000 active; AID 1347041; in the data active means activity change below about -30%; inconclusive means mostly about -25% to -30%;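 further: plate controls were DMSO wells for no effect and wells without enzyme for full effect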
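Resorufin fluorescence (ex540/em590), read at 0 and 20 min after diaphorase/resazurin addition, reports the NADH left after a 5 min room-temperature reaction of 2 nM human LDH5 with 0.06 mM NADH and 0.2 mM pyruvate.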
DRD3 antagonist: D3 dopamine receptor (human) antagonism | P35462 | D3R cells, DiscoveRx beta-arrestin luminescence, antagonist mode; stronger effect = lower value | max response, negative = inhibition, % | 2.5% of 360,000 active | AID 652054; in the data active means max response below about -50%; inconclusive means no clear call, values can overlap the other calls; further: on the % scale 0 is the no-effect control and ±100 the full control effect
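Cells plated overnight at 1500 cells/well, then exposed to library compounds with dopamine controls for 90 minutes at 37 degrees C. DiscoveRx reagent added for 30–60 minutes at room temperature; luminescence read, quantitative HTS format.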
PI4K2A inh: PI4K2A (human) kinase inhibition. 0.13% of 420,000 active. purified PI4K2A, ADP-Glo luminescence, 1 h; stronger effect = lower value. activity change, negative = inhibition, % at 76.9 µM. Q9BTU6. AID 1346378; in the data active means activity change below about -50%; inconclusive means mostly about -30% to -49%;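 further: -100% = wells without enzyme as full effect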
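PI4K2A activity was measured by ADP-Glo luminescence: enzyme (4 ug/mL stock) and phosphatidylinositol (1.2 mM stock) in Tris pH 7.5/MgCl2/EGTA/Triton X-100 buffer were reacted with ATP (300 microM stock) for one hour at ambient temperature.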
Numbers without * were called inactive.

`COc1cc(C=C2C(=O)c3ccccc3C2=O)ccc1O` gave PI5P4Ka inh inconclusive, D3 ag 8, LDHA inh -1, DRD3 antagonist -77* and PI4K2A inh -18.
Screening COC(=O)/C=C1\SC(=NC(=O)c2ccc(-c3ccccc3)cc2)NC1=O returned PI5P4Ka inh -63*, D3 ag 5, LDHA inh -16, DRD3 antagonist 1 and PI4K2A inh -6.
For C=CCNC(=O)CN(C)CC(=O)NC1CC1 the results were LDHA inh -12.
CCCCn1nnnc1C(c1ccccc1)N1CCN(C)CC1 (configuration not stated) was read as PI5P4Ka inh 0, D3 ag 0, LDHA inh -4, DRD3 antagonist 22 and PI4K2A inh 1.
`CC(C)C[C@H]1CNC(=S)N1CC1CCCN1C[C@H](Cc1ccc(O)cc1)N1C[C@H](Cc2ccccc2)N(CC2CCCCC2)C1=S` (some centres not stated) gave PI5P4Ka inh 5, D3 ag -44, LDHA inh -3, DRD3 antagonist -81* and PI4K2A inh 0.
For CN=c1scc(-c2ccc(F)cc2)n1/N=C/c1ccc(O)c(O)c1 the results were PI5P4Ka inh -23, D3 ag 95*, LDHA inh 19, DRD3 antagonist 1 and PI4K2A inh -15.
CC1=C(C#N)C(c2ccc(C(C)C)cc2)C(C#N)=C(C)N1 was read as LDHA inh 10.
Screening O=S1(=O)Nc2c(ccc3cccnc23)-c2ccccc21 returned D3 ag -38, LDHA inh 21, DRD3 antagonist -137* and PI4K2A inh -27.
`CCOc1ccc2nc(NC(=O)c3ccoc3C)sc2c1` gave PI5P4Ka inh inconclusive, D3 ag 0, LDHA inh 2, DRD3 antagonist 15 and PI4K2A inh -83*.
Screening CCC(=O)/C=C1/Sc2ccc(OC)cc2N1CCO returned PI5P4Ka inh -51*, D3 ag 4, LDHA inh -10, DRD3 antagonist -2 and PI4K2A inh 4.
`CCC(=NCc1ccccc1)c1c(C(F)(F)F)[nH]n(-c2nc3ccccc3s2)c1=O` gave PI5P4Ka inh -3, D3 ag -10, LDHA inh 0, DRD3 antagonist -60* and PI4K2A inh 2.
`C=CCc1ccc(OCC(O)CN2CCN(c3ccccc3)CC2)c(OC)c1` (configuration not stated) gave PI5P4Ka inh -3, D3 ag 38*, LDHA inh 0, DRD3 antagonist inconclusive and PI4K2A inh -2.
Screening COc1cc(C(=O)NCc2ccncc2)cc(OC)c1OC returned PI5P4Ka inh -2, D3 ag 5, LDHA inh -8, DRD3 antagonist 4 and PI4K2A inh 1.
`N#CCCN(C(=O)COc1ncnc2sc3c(c12)CCC3)c1ccccc1` gave LDHA inh 7.
Screening CCCS(=O)(=O)NC1CCN(c2nc3ccccc3o2)CC1 returned LDHA inh 0.
For CCOC(=O)C1CCN(Cc2ccc3ccccc3c2)CC1 the results were PI5P4Ka inh -2, D3 ag -26, LDHA inh -3, DRD3 antagonist -75* and PI4K2A inh 4.
Screening c1ccc(COc2cccc3[nH]ccc23)cc1 returned LDHA inh 3.
For O=C(Cc1ccccc1)N/N=C/c1cc(Br)cc(Br)c1O the results were PI5P4Ka inh -57*, D3 ag -24, LDHA inh 2, DRD3 antagonist -28 and PI4K2A inh 0.
For COc1cccc(C(=O)Nc2ccc3nc(N4CCCC4)sc3c2)c1OC the results were LDHA inh 3.
Screening O=C1C(NC(=O)N2c3ccccc3C=Cc3ccccc32)CCCCN1Cc1cccc(C(F)(F)F)c1 (configuration not stated) returned PI4K2A inh 4.
Screening Cn1cc(C(=O)c2ccccc2)cc1-c1nc2ccccc2n1C returned PI5P4Ka inh -5, D3 ag 1, LDHA inh -4, DRD3 antagonist 24 and PI4K2A inh 15.
For CCOC(=O)C1CCCN(c2nc3ccccc3nc2C(C#N)C(=O)OCC)C1 (configuration not stated) the results were PI5P4Ka inh -7, D3 ag -4, LDHA inh -8, DRD3 antagonist -53* and PI4K2A inh 4.
For N/C(=N/OC(=O)c1ccccc1Cl)c1nonc1N the results were PI5P4Ka inh -24, D3 ag 4, LDHA inh 0, DRD3 antagonist 2 and PI4K2A inh -54*.
For COCCSc1nnc(-c2cccnc2)n1Cc1ccccc1 the results were PI4K2A inh -4.
For CCCC(=O)Nc1ccc(NC(=O)CCc2ccccc2)cn1 the results were PI5P4Ka inh inconclusive, D3 ag 6, LDHA inh 17, DRD3 antagonist -56* and PI4K2A inh -21.
For Oc1ccc(Cc2ccccc2)c2cccnc12 the results were PI5P4Ka inh 5, D3 ag -10, LDHA inh 4, DRD3 antagonist -29 and PI4K2A inh -17.
Screening CC(=O)c1c(C)[nH]c(C(=O)C(C)Sc2ccc(C(F)(F)F)cn2)c1C (configuration not stated) returned LDHA inh 12.
CCCCCCCCCCOc1ccc(OC(=O)c2ccncc2)cc1 was read as LDHA inh 4.
`CN(Cc1ccccc1)CC(O)COc1ccc(CNCc2nccn2C)cc1` (configuration not stated) gave PI5P4Ka inh 3, D3 ag -2, LDHA inh -2, DRD3 antagonist -22 and PI4K2A inh -5.
For CC1CCN(Cc2c(C(=O)N3CCc4ccccc4C3)nc3ccc(Cl)cn23)CC1 the results were PI5P4Ka inh 9, D3 ag -19, LDHA inh 4, DRD3 antagonist -89* and PI4K2A inh -6.
For S=C(NN=C1C2CC3CC(C2)CC1C3)Nc1ccccc1 the results were PI5P4Ka inh -11, D3 ag 1, LDHA inh -2, DRD3 antagonist -66* and PI4K2A inh 2.
`CC(OC(=O)c1cc(=O)[nH]c2ccccc12)C(=O)NCCc1ccccc1` (configuration not stated) gave LDHA inh -1.
N#C/C(=C\c1ccc(-c2ccc([N+](=O)[O-])cc2)o1)C(=O)Nc1nc(-c2cccs2)cs1 was read as PI5P4Ka inh inconclusive, D3 ag -4, LDHA inh 2, DRD3 antagonist -15 and PI4K2A inh -2.
Cc1ccc(C)c(N2CCN(C(=O)C3CCN(S(=O)(=O)c4cccc5nsnc45)CC3)CC2)c1 was read as PI5P4Ka inh -2, D3 ag -3, LDHA inh 1, DRD3 antagonist 21 and PI4K2A inh -61*.
